Measured values taken from PubChem BioAssay (Tox21).
Values joined by “and” are separate entries in the source; they are usually repeats but may differ in a detail not shown here. Identical values can stand only once. Results filed as inconclusive are left out. A call without a number means that no potency is given here. More than one record can exist for a structure, and the calls need not agree. Active and inactive are the calls of the source. Unless noted, the call rests on the fitted dose curve; in most records, active means well fitted curve in the direction sought with a large enough effect in the repeat runs; inconclusive means weak or mixed curves; inactive means no such curve, though single readings can be large; an effect the other way counts as inactive or inconclusive.

Experiments:
[1] = qHTS assay to identify small molecule antagonists of the thyroid receptor (TR) signaling pathway - cell viability counter screen (AID 743064); further: nearly all actives have a fitted effect of over 50% in size; further: potency means the concentration at half of the fitted maximal effect
Summary of the method: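 Plate GH3.TRE-Luc cells; incubate 4 h at 37 °C; add compound, then T3 to 1 nM final; incubate 23.5 h; add CellTiter-Fluor; incubate 30 min at 37 °C, 5% CO2; read fluorescence.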

[2] = qHTS assay to identify small molecule antagonists of the thyroid receptor (TR) signaling pathway (AID 743065); further: nearly all actives have a fitted effect of over 55% in size; further: potency means the concentration at half of the fitted maximal effect
Summary of the method: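 GH3.TRE-Luc rat pituitary cells carrying two TR response elements driving luciferase were plated for 4 h, given compound plus 1 nM T3 (final), and incubated 23.5 h at 37 C. ONE-Glo luminescence measured reporter inhibition; CellTiter-Fluor fluorescence tracked cytotoxicity.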

[3] = tested on: thyroid hormone receptor (rat, GH3 cells); experiment: qHTS assay to identify small molecule agonists of the thyroid receptor (TR) signaling pathway (AID 743066; calls by dose curve)
[4] = qHTS assay to identify small molecule antagonists of the estrogen receptor alpha (ER-alpha) signaling pathway - cell viability counter screen (AID 743074; calls by dose curve;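 further: HEK293 cells carrying ER-alpha-UAS-bla reporter stimulated with 17beta-estradiol; nearly all actives have a fitted effect of over 45% in size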; further: potency means the concentration at half of the fitted maximal effect)
[5] = qHTS assay to identify small molecule antagonists of the estrogen receptor alpha (ER-alpha) signaling pathway using the BG1 cell line - cell viability counter screen (AID 743081);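 further: compound given together with 17beta-estradiol as the ER stimulus; series mostly up to about 70 µM; nearly all actives have a fitted effect of over 45% in size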
[6] = biological target: Aromatase (Homo sapiens) (UniProt P11511); experiment: qHTS assay to identify aromatase inhibitors (AID 743083); further: nearly all actives have a fitted effect of over 55% in size; further: potency means the concentration at half of the fitted maximal effect
[7] = qHTS assay to identify aromatase inhibitors - cell viability counter screen (AID 743084);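 further: cells stimulated with testosterone during compound exposure; nearly all actives have a fitted effect of over 55% in size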
[8] = biological target: Aryl hydrocarbon receptor (Homo sapiens) (UniProt P35869); experiment: qHTS assay to identify small molecule that activate the aryl hydrocarbon receptor (AhR) signaling pathway (AID 743085); further: nearly all actives have a fitted effect of over 15% in size; further: potency means the concentration at half of the fitted maximal effect;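 on activation: HG2L7.5c1 human HepG2 liver cells with stably integrated DRE-driven firefly reporter; series mostly up to about 70 µM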
Summary of the method: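 Steps: seed HepG2-AhR-luc cells; allow 5 h at 37C; pin-transfer test compound or vehicle; incubate 24 h at 37C; add viability dye (30 min, 37C) and read fluorescence; add luciferase substrate (30 min, RT) and read luminescence.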

[9] = qHTS assay to identify small molecule that activate the aryl hydrocarbon receptor (AhR) signaling pathway - cell viability counter screen (AID 743086);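 further: HepG2 liver cells carrying the AhR DRE luciferase reporter; series mostly up to about 70 µM; nearly all actives have a fitted effect of over 45% in size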
Summary of the method: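 HepG2-AhR-luc (HG2L7.5c1) cells, 4000/well, were preincubated 5 h at 37C, exposed to compound in qHTS format for 24 hr at 37C, then given CellTiter-Fluor for 30 min; viability was read as fluorescence in the reporter wells.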

[10] = qHTS assay to identify small molecule antagonists of the peroxisome proliferator-activated receptor gamma (PPARg) signaling pathway - cell viability counter screen (AID 743194); details: Potency: co-treated with 50 nM rosiglitazone unless noted; further: nearly all actives have a fitted effect of over 55% in size; further: potency means the concentration at half of the fitted maximal effect
Summary of the method: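 PPARg-UAS-bla HEK293H cells were plated, rested 5 h at 37 C, then treated with compounds plus rosiglitazone (50 nM final) for 17 h at 37 C; viability was then read by CellTiter-Glo luminescence after 30 min at room temperature.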

[11] = qHTS assay for small molecule agonists of the antioxidant response element (ARE) signaling pathway - cell viability counter screen (AID 743203; calls by dose curve; further: nearly all actives have a fitted effect of over 55% in size; further: potency means the concentration at half of the fitted maximal effect)
Summary of the method: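 Cells (ARE-bla HepG2, 2,000/well) receive DMSO-dissolved compounds after a 5 hrs rest. Plates incubate 16 hrs at 37C/5% CO2. CellTiter-Glo luminescence is then recorded after 30 min at room temperature.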

[12] = qHTS assay for small molecule activators of the heat shock response signaling pathway - cell viability counter screen (AID 743209); further: nearly all actives have a fitted effect of over 50% in size; further: potency means the concentration at half of the fitted maximal effect
Summary of the method: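 Quantitative HTS format, Tox21 10K library. HeLa cells carrying an HSE-driven beta-lactamase reporter were treated 5 h at 37 C, then assessed for viability by CellTiter-Glo luminescence.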

[13] = qHTS assay for small molecule activators of the heat shock response signaling pathway (AID 743210; active means well fitted activation curve with a large enough effect in the signal ratio in the repeat runs, with a control signal flat, not every such curve was filed as active; the % refers to the signal ratio; further: potency means the concentration at half of the fitted maximal effect;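 on activation: HeLa cells with beta-lactamase reporter driven by heat shock elements; series mostly up to about 63 µM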)
Summary of the method: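 Reporter gene assay: HeLa cells stably bearing an HSE-bla construct, compound treatment 5 h at 37 C, LiveBLAzer substrate 2.5 h at RT, fluorescence intensity.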

[14] = biological target: Estrogen receptor (Homo sapiens) (UniProt P03372); experiment: qHTS assay to identify small molecule agonists of the estrogen receptor alpha (ER-alpha) signaling pathway (AID 743075; calls by dose curve;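 further: HEK293 GripTite cells with ER-alpha and UAS-driven beta-lactamase reporter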)
[15] = biological target: Estrogen receptor (Homo sapiens) (UniProt P03372); experiment: qHTS assay to identify small molecule agonists of the estrogen receptor alpha (ER-alpha) signaling pathway using the BG1 cell line (AID 743079); further: nearly all actives have a fitted effect of over 20% in size
[16] = qHTS assay to identify small molecule antagonists of the estrogen receptor alpha (ER-alpha) signaling pathway using the BG1 cell line (AID 743080; calls by dose curve;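 further: BG1 cells stimulated with 17beta-estradiol alongside compound; nearly all actives have a fitted effect of over 25% in size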; further: potency means the concentration at half of the fitted maximal effect)
Summary of the method: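 BG1-Luc-4E2 cells (endogenous full-length ER-alpha, stable 4×ERE-luciferase) were starved 5 days in phenol-red-free medium with 10% charcoal-stripped FBS, plated 24 h, then given compound plus 17beta-estradiol for 21.5 h at 37 C; ONE-Glo luminescence read after 30 min.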

[17] = qHTS assay for small molecule agonists of the antioxidant response element (ARE) signaling pathway (AID 743202; active means well fitted activation curve with a large enough effect in the signal ratio in the repeat runs, not every such curve was filed as active; the % refers to the signal ratio; further: potency means the concentration at half of the fitted maximal effect)
Summary of the method: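 Compounds delivered in DMSO to ARE-bla HepG2 cells (2,000 cells/well, pre-incubated 5 h) and left 16 h at 37 C. LiveBLAzer B/G FRET substrate then added for 2 h at RT before fluorescence reading.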

[18] = biological target: Peroxisome proliferator-activated receptor gamma (Homo sapiens) (UniProt P37231); experiment: qHTS assay to identify small molecule agonists of the peroxisome proliferator-activated receptor gamma (PPARg) signaling pathway (AID 743094; active means well fitted activation curve with a large enough effect in the signal ratio in the repeat runs, not every such curve was filed as active; the % refers to the signal ratio)
Summary of the method: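 Stably transfected HEK293H cells (GeneBLAzer PPARg UAS-bla) were incubated with test substances for 17 h at 37C after a 5 h pre-incubation; beta-lactamase activity was then detected by FRET substrate fluorescence.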

[19] = biological target: Peroxisome proliferator-activated receptor gamma (Homo sapiens) (UniProt P37231); experiment: qHTS assay to identify small molecule antagonists of the peroxisome proliferator-activated receptor gamma (PPARg) signaling pathway (AID 743191; calls by dose curve; further: nearly all actives have a fitted effect of over 30% in size; further: potency means the concentration at half of the fitted maximal effect)
Summary of the method: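 GeneBLAzer PPARg UAS-bla HEK293H cells carrying a UAS-driven beta-lactamase reporter were plated at 3000 cells/well, preincubated 5 h at 37C, then given compound for 17 h at 37C; LiveBLAzer B/G FRET substrate was read after 1 h at room temperature.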

[20] = biological target: Estrogen receptor (Homo sapiens) (UniProt P03372); experiment: qHTS assay to identify small molecule antagonists of the estrogen receptor alpha (ER-alpha) signaling pathway (AID 743069; active means well fitted curve in the direction sought with a large enough effect in the signal ratio in the repeat runs, not every such curve was filed as active; the % refers to the signal ratio)
Summary of the method: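 Estradiol-stimulated ER-alpha-UAS-bla HEK293 cells, 18 hr compound exposure at 37C. LiveBLAzer B/G substrate, 2 hr RT, fluorescence read.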

Sequence of Aryl hydrocarbon receptor (Homo sapiens) (P35869 whole entry, looked up): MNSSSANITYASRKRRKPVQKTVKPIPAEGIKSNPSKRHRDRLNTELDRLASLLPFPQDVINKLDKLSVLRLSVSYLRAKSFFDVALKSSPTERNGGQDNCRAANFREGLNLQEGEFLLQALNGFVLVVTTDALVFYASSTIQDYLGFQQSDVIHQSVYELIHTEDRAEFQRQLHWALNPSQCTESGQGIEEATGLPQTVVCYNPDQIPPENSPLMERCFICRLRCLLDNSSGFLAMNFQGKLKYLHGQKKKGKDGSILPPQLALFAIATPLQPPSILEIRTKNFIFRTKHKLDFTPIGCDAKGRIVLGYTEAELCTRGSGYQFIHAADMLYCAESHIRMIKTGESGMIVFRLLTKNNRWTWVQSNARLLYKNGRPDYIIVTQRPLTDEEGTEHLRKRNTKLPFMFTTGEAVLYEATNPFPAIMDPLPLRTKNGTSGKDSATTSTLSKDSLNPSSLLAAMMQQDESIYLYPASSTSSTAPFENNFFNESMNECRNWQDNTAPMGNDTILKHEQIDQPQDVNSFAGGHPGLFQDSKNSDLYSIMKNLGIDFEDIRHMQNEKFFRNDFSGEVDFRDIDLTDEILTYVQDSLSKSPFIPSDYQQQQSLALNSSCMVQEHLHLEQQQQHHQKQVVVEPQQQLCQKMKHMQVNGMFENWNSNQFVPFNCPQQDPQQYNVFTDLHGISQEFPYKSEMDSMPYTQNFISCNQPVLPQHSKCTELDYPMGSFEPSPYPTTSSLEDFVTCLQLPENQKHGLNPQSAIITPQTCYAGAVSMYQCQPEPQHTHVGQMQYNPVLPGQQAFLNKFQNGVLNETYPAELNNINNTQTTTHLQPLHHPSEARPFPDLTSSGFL
Sequence of Peroxisome proliferator-activated receptor gamma (Homo sapiens) (P37231 whole entry, looked up): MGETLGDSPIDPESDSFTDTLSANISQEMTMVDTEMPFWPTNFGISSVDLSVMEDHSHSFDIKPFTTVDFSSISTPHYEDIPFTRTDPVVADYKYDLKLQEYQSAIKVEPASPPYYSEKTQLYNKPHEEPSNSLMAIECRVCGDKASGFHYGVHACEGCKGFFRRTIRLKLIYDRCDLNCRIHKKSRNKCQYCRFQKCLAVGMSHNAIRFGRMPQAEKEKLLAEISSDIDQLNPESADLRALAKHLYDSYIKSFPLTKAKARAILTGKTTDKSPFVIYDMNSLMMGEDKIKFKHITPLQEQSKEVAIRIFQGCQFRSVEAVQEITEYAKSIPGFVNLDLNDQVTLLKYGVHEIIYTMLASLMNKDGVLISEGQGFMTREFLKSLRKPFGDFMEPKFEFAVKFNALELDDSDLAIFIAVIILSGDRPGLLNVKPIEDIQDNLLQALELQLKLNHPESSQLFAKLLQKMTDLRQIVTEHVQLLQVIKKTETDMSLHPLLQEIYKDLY
Sequence of Estrogen receptor (Homo sapiens) (P03372 whole entry, looked up): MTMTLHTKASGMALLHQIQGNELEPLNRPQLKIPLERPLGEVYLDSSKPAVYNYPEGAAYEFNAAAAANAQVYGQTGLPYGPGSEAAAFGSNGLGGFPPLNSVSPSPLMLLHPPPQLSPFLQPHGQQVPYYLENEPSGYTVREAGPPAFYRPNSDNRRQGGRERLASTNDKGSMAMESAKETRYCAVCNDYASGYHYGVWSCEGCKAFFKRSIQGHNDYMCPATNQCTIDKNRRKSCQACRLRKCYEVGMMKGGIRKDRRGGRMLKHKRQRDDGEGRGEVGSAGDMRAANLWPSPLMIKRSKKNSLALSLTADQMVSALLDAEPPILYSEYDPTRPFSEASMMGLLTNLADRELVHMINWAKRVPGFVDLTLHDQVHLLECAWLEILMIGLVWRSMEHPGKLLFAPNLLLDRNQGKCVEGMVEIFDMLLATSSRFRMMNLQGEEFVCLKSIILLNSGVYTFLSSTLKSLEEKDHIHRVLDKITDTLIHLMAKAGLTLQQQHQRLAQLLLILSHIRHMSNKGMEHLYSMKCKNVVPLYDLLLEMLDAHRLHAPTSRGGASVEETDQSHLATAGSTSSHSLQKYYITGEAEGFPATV
Sequence of Aromatase (Homo sapiens) (P11511 whole entry, looked up): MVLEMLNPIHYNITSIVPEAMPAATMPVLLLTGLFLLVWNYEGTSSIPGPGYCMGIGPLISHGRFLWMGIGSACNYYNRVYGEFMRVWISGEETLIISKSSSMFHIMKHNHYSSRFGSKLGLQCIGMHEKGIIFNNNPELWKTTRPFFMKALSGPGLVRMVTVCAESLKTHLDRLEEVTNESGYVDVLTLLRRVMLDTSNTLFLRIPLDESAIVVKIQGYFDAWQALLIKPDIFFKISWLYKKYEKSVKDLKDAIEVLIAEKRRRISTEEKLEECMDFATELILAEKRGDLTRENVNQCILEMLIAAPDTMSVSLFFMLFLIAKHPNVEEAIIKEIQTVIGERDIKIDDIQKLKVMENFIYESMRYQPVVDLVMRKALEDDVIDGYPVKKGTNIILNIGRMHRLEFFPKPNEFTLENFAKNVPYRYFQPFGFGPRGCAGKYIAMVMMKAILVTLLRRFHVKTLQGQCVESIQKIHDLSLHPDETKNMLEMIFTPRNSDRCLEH

C=CCc1ccc(OC)cc1
Potency [1]: inactive
Potency [2]: inactive
Potency [3]: inactive
Potency [4]: inactive
Potency [5]: inactive
Potency [6]: inactive
Potency [7]: inactive
Potency [8]: inactive
Potency [9]: inactive
Potency [10]: inactive
Potency [11]: inactive
Potency [12]: inactive
Potency [13]: inactive

COP(=S)(OC)Oc1cc(Cl)c(Cl)cc1Cl
Potency [1]: inactive
Potency [2]: inactive
Potency [3]: inactive
Potency [4]: inactive
Potency [14]: inactive
Potency [15]: inactive
Potency [16]: inactive
Potency [5]: inactive
Potency [6]: inactive
Potency [7]: inactive
Potency [8]: inactive and 30.4 µM (active)
Potency [9]: inactive
Potency [10]: inactive
Potency [17]: inactive
Potency [11]: inactive
Potency [12]: inactive
Potency [13]: inactive

CN(C)C(=O)Nc1ccc(Cl)cc1
Potency [1]: inactive
Potency [2]: inactive
Potency [3]: inactive
Potency [4]: inactive
Potency [5]: inactive
Potency [6]: inactive
Potency [7]: inactive
Potency [8]: inactive
Potency [9]: inactive
Potency [18]: inactive
Potency [19]: inactive
Potency [10]: inactive
Potency [17]: inactive
Potency [11]: inactive
Potency [12]: inactive
Potency [13]: inactive

N#Cc1cc(Br)c(O)c(Br)c1
Potency [1]: inactive
Potency [2]: 68.5 µM (active)
Potency [3]: inactive
Potency [20]: inactive
Potency [4]: inactive
Potency [14]: inactive
Potency [16]: 68.5 µM (active) and 52.5 µM (active)
Potency [5]: inactive
Potency [6]: inactive
Potency [7]: inactive
Potency [9]: inactive
Potency [19]: 54.9 µM (active) and 21.1 µM (active)
Potency [10]: inactive
Potency [11]: inactive
Potency [12]: inactive
Potency [13]: inactive

C[C@]12CCC(=O)C[C@@H]1CC[C@@H]1[C@@H]2CC[C@]2(C)[C@@H](O)CC[C@@H]12
Potency [1]: inactive
Potency [2]: 48 µM (active)
Potency [3]: inactive
Potency [4]: inactive
Potency [5]: inactive
Potency [6]: inactive
Potency [7]: inactive
Potency [8]: inactive
Potency [9]: inactive
Potency [10]: inactive
Potency [17]: 27 µM (active)
Potency [11]: inactive
Potency [12]: inactive
Potency [13]: inactive

CCOC(=S)S
Potency [1]: inactive
Potency [2]: 51.7 µM (active)
Potency [3]: inactive
Potency [4]: inactive
Potency [5]: inactive
Potency [6]: 68.6 µM (active) and 58 µM (active)
Potency [8]: inactive
Potency [9]: inactive
Potency [10]: inactive
Potency [11]: inactive
Potency [12]: 17.4 µM (active)
Potency [13]: 2.24 µM (active)

Cc1ccc(OP(=O)(Oc2ccc(C)cc2)Oc2ccc(C)cc2)cc1
Potency [1]: inactive
Potency [2]: inactive
Potency [3]: inactive
Potency [4]: inactive
Potency [5]: inactive
Potency [6]: inactive
Potency [7]: inactive
Potency [8]: inactive
Potency [9]: inactive
Potency [10]: inactive
Potency [11]: inactive
Potency [12]: inactive
Potency [13]: inactive

Cc1cccc(N)c1N
Potency [1]: inactive
Potency [2]: inactive
Potency [3]: inactive
Potency [4]: inactive
Potency [5]: inactive
Potency [6]: inactive
Potency [7]: inactive
Potency [8]: 11.8 µM (active) and 43.3 µM (active)
Potency [9]: inactive
Potency [18]: inactive
Potency [19]: inactive
Potency [10]: inactive
Potency [17]: 9.36 µM (active) and 17.2 µM (active)
Potency [11]: inactive
Potency [12]: inactive
Potency [13]: inactive

c1cc(OCC2CO2)ccc1Cc1ccc(OCC2CO2)cc1 (stereo unspecified)
Potency [1]: 43.5 µM (active) and 48.6 µM (active)
Potency [2]: 24.4 µM (active) and 21.7 µM (active)
Potency [3]: inactive
Potency [4]: inactive
Potency [14]: inactive
Potency [15]: inactive
Potency [16]: inactive
Potency [5]: inactive
Potency [6]: inactive
Potency [9]: inactive
Potency [17]: 61.4 µM (active) and 61.1 µM (active)
Potency [11]: inactive
Potency [12]: inactive

CCCCOCCOP(=O)(OCCOCCCC)OCCOCCCC
Potency [1]: 54.5 µM (active) and inactive
Potency [2]: 24.4 µM (active) and 19.3 µM (active)
Potency [3]: inactive
Potency [20]: inactive
Potency [14]: inactive
Potency [15]: inactive
Potency [16]: inactive
Potency [5]: inactive
Potency [6]: inactive
Potency [7]: inactive
Potency [9]: inactive
Potency [18]: inactive
Potency [19]: inactive
Potency [10]: inactive
Potency [11]: inactive
Potency [12]: inactive
Potency [13]: inactive

O=C(Nc1ccc(Br)cc1)c1cc(Br)cc(Br)c1O
Potency [1]: 16.8 µM (active) and 5.43 µM (active) and 4.33 µM (active)
Potency [2]: 8.41 µM (active) and 2.16 µM (active) and 1.93 µM (active)
Potency [3]: inactive
Potency [4]: 6.01 µM (active) and 4.35 µM (active) and 2.19 µM (active)
Potency [14]: inactive
Potency [16]: 15.4 µM (active)
Potency [5]: inactive
Potency [6]: inactive and 13.7 µM (active)
Potency [7]: inactive
Potency [8]: 5.31 µM (active) and 3.42 µM (active) and 3.06 µM (active)
Potency [9]: inactive
Potency [10]: 488 nM (active) and 245 nM (active) and 3.76 µM (active)
Potency [11]: 34.2 µM (active) and 9.69 µM (active) and 13.3 µM (active)

C1=Cc2cccc3cccc1c23
Potency [1]: inactive
Potency [2]: inactive
Potency [3]: inactive
Potency [4]: inactive
Potency [5]: inactive
Potency [6]: inactive
Potency [7]: inactive
Potency [9]: inactive
Potency [19]: inactive
Potency [10]: inactive
Potency [11]: inactive
Potency [12]: inactive
Potency [13]: inactive

O=Cc1ccco1
Potency [1]: inactive
Potency [2]: inactive
Potency [3]: inactive
Potency [4]: inactive
Potency [5]: inactive
Potency [6]: inactive
Potency [7]: inactive
Potency [8]: inactive
Potency [9]: inactive
Potency [10]: inactive
Potency [11]: inactive
Potency [12]: inactive
Potency [13]: inactive
